# According to PubChem BioAssay (NCI):
# About 83,000 compounds went through this panel and 20% of them were active in at least one assay; those are over-represented in the sample as a whole.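 The endpoint reported here, percent growth, reads 100 for growth as untreated, 0 for no net growth and -100 for all cells dead.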 Unmarked numbers belong to inactive results. The source made the active and inactive calls. Rule for the calls: active = growth percent below 10; inactive = the rest.
# Key:
# Assay in all cases: NCI-60 one-dose screen, 48 h (100 = growth as untreated, 0 = no growth, -100 = all killed)
# Conditions in all cases: 10 µM unless noted
# SR leukemia = tested on: SR leukemia
# RPMI-8226 leukemia = tested on: RPMI-8226 leukemia
# OVCAR-8 ovarian = tested on: OVCAR-8 ovarian
# OVCAR-5 ovarian = tested on: OVCAR-5 ovarian
# OVCAR-4 ovarian = tested on: OVCAR-4 ovarian
# SK-OV-3 ovarian = tested on: SK-OV-3 ovarian
# IGROV1 ovarian = tested on: IGROV1 ovarian
# OVCAR-3 ovarian = tested on: OVCAR-3 ovarian
# NCI/ADR-RES ovarian = tested on: NCI/ADR-RES ovarian
# T-47D breast = tested on: T-47D breast
# BT-549 breast = tested on: BT-549 breast
# MDA-MB-435 melanoma = tested on: MDA-MB-435 melanoma
# MCF7 breast = tested on: MCF7 breast
# HCT-116 colon = tested on: HCT-116 colon
# HCC-2998 colon = tested on: HCC-2998 colon
# KM12 colon = tested on: KM12 colon
# HS 578T breast = tested on: HS 578T breast
# SW-620 colon = tested on: SW-620 colon
SMILES,growth (SR leukemia),growth (RPMI-8226 leukemia),growth (OVCAR-8 ovarian),growth (OVCAR-5 ovarian),growth (OVCAR-4 ovarian),growth (SK-OV-3 ovarian),growth (IGROV1 ovarian),growth (OVCAR-3 ovarian),growth (NCI/ADR-RES ovarian),growth (T-47D breast),growth (BT-549 breast),growth (MDA-MB-435 melanoma),growth (MCF7 breast),growth (HCT-116 colon),growth (HCC-2998 colon),growth (KM12 colon),growth (HS 578T breast),growth (SW-620 colon)
O=c1ccn(-c2ncnc3nc[nH]c23)cc1,86.2%,76.4%,101%,93.8%,93.3%,84.8%,88%,88.3%,97.6%,84%,98.9%,102%,88%,96.5%,106%,91.8%,,
O=C1Nc2ccc3c(c2/C1=C\c1cc2c(cc1Br)OCO2)OCO3,29.3%,14.4%,35%,65.2%,-45.5% (active),2.7% (active),-7.11% (active),,1.49% (active),,27.8%,-38.7% (active),4.51% (active),-2.7% (active),43.6%,-6.85% (active),-14.5% (active),7.57% (active)
O=C(CSC1CCc2ccccc21)N/N=C/c1ccccc1O (stereo not given),17.7%,71.5%,57.3%,78.1%,38.1%,50%,,20.6%,24.1%,40.3%,68.9%,71.7%,19.2%,31.5%,66.7%,41%,84.9%,52.9%
COc1ccc(/C=C2\Oc3cc(OCCCN4CCCC4)ccc3C2=O)cc1,-28.4% (active),86.9%,95.9%,92.9%,90.1%,106%,88.4%,94.3%,96.2%,94%,95.5%,97.6%,69.8%,55.7%,91.3%,82.7%,,77.1%
Cc1nc2ncccc2nc1Nc1ccc(S(=O)(=O)Nc2cncs2)cc1,102%,88.4%,103%,96.4%,98.6%,86.2%,51%,,98%,82.7%,83%,114%,82.2%,97.5%,95.1%,97.7%,92.8%,
NC1N=C(SCC(=O)N2CCN(c3cc4c(cc3F)c(=O)c(C(=O)O)cn4C3CC3)CC2)NC(=O)/C1=C/c1ccc(Cl)cc1 (stereo not given),110%,101%,102%,104%,99.5%,114%,104%,109%,105%,97.9%,122%,105%,105%,101%,109%,107%,,104%
CCCCOc1ccc(/C=C2/SC(N3CCOCC3)=NC2=O)cc1OCC,89.5%,95.6%,103%,88.3%,87.6%,-16.1% (active),89%,115%,94.5%,80.6%,83%,99.6%,99.4%,93.2%,109%,98.7%,,96.9%
COc1cc(C(=O)/C=C/c2ccc3nc(-c4cc(F)cc(F)c4)sc3c2)cc(OC)c1OC,103%,90.7%,104%,97.1%,107%,94.5%,,112%,98.7%,102%,95.3%,106%,97.5%,87%,93.1%,108%,93.1%,104%
CCN1CCN(CC(=O)N2c3cccc4cccc(c34)N(C(=O)CN3CCN(CC)CC3)C2c2cn(-c3ccccc3)nc2-c2cccc([N+](=O)[O-])c2)CC1,-48% (active),-39.3% (active),-9.32% (active),1.54% (active),-76.4% (active),115%,-29.1% (active),-70.8% (active),47.3%,-70.7% (active),80.7%,-75.7% (active),-29% (active),-54.9% (active),-49.1% (active),23.4%,,-43.6% (active)
NC(=O)c1c(NC(=S)Nc2ccc(OC(F)(F)F)cc2)sc2c1CCC1(C2)OCCO1,92.1%,93.2%,99.7%,91.9%,95.3%,89.9%,,109%,98.9%,86%,93.8%,81.6%,90.1%,98.2%,102%,94.6%,79.5%,92.9%
COc1ccc(/C=C2\Oc3cc(OCCCN4CCCC4)ccc3C2=O)c(OC)c1,-26.5% (active),66.9%,80%,100%,90.3%,110%,88.2%,97.4%,91%,99%,95.4%,97%,44.4%,,86.3%,67.1%,,33.5%
COc1ccc2[nH]c(=O)c3c4ccccc4cn3c2c1,-27.2% (active),-59.6% (active),24.4%,31.4%,49.1%,32.8%,16.8%,,24.8%,44.6%,37.9%,-23.3% (active),17.1%,-28.9% (active),31.3%,,,13.3%
Cc1ccc(-c2csc(NC(=O)CCCCl)n2)cc1,84.4%,82.7%,106%,94.6%,90.7%,105%,95%,101%,101%,77.2%,98.1%,103%,90.7%,98.6%,103%,95%,,107%
O=C(CSc1nc2ccccc2[nH]1)c1ccc(N2CCOCC2)cc1,129%,109%,96%,102%,96.5%,101%,105%,106%,91.9%,94.1%,93%,100%,92.2%,94.3%,98.3%,104%,,94.5%
COc1ccc(-c2cn(-c3cccc(C(=O)/C=C/c4cc(OC)c(OC)c(OC)c4)c3)c(=O)[nH]2)cc1OC,6.01% (active),6.95% (active),64.9%,93.6%,85.7%,82.7%,,98.2%,90.7%,62.9%,85%,83.2%,53.3%,63.6%,103%,70.9%,87.9%,94.5%
COc1ccc2c(c1)[nH]c(=O)c1c3cccc(F)c3cn21,39.9%,-49.8% (active),27.4%,47.9%,47.8%,42.3%,6.16% (active),,15.8%,63.9%,42.8%,-51.9% (active),22.3%,24.6%,31.9%,8.44% (active),,27.2%
CC(=O)OC[C@]12CC[C@H]3[C@@H](C[C@H]4O[C@]45CC=CC(=O)[C@]35C)[C@]1(O)CC[C@@]2(O)[C@@](C)(O)C1CC(C)=C(C)C(=O)O1 (stereo not given in full),10.4%,-19.6% (active),7.69% (active),-24.1% (active),19.8%,-13.1% (active),-55.1% (active),-23.7% (active),38.9%,-23.2% (active),-12.2% (active),-77.4% (active),-27% (active),-29.3% (active),-82.8% (active),-70.8% (active),,-32.1% (active)
O=C(N/N=C/C=C\c1ccccc1)C(=O)N/N=C/C=C/c1ccccc1,103%,102%,105%,112%,112%,111%,106%,,110%,100%,102%,121%,100%,104%,109%,109%,116%,106%
CCC(=O)Oc1ccc(/C(=C(/C)Cc2cccc(OC)c2)c2ccc(OCCN(C)C)cc2)cc1,-0.896% (active),70.7%,102%,99.1%,87.3%,114%,95.4%,92%,100%,86.7%,95.7%,9.82% (active),,71.8%,95.1%,86.3%,,74.2%
COc1ccc(Nc2ncccc2C(=O)NCc2cn(Cc3cccc(Oc4ccccc4)c3)nn2)c(OC)c1,30.3%,35.5%,43.4%,51.1%,54.9%,21.6%,,-57.8% (active),-10% (active),51.6%,43%,-24.2% (active),25%,15%,-14.4% (active),17.9%,15.3%,26.4%
Brc1ccc(-c2[nH]ncc2-c2c[nH]c3ccccc23)cc1,100%,81.8%,96.4%,97.7%,86.3%,103%,91.1%,97.3%,101%,88.2%,80.1%,92.7%,66.8%,98.4%,112%,94.3%,,96.2%
COc1cc(Cn2cc3c(c2)-c2oncc2CC3)cc(OC)c1OC,11.3%,22.8%,16.6%,41.2%,48%,-5.27% (active),1.48% (active),-40.5% (active),-13.9% (active),,36.7%,-29.9% (active),13.2%,8.52% (active),12.1%,,,27.1%
CC1=C(C#N)C(=O)NC(C)C1 (stereo not given),110%,105%,102%,95.5%,110%,103%,,103%,102%,91.4%,101%,107%,101%,110%,79.8%,107%,97.2%,106%
COc1ccc2c(c1)[nH]c(=O)c1c3cc(C)c(C)cc3cn21,31.9%,-32.2% (active),-27.5% (active),28.8%,42.4%,43.3%,,,8.27% (active),-24.4% (active),0.0621% (active),-60.8% (active),3.58% (active),-35.9% (active),15.7%,-87.7% (active),,-52.8% (active)
Cc1ccc(S(=O)(=O)Nc2c(Br)cc(Br)cc2C(N)=O)cc1,111%,95.2%,105%,99.1%,114%,106%,,112%,99.4%,101%,95.6%,108%,,94.2%,106%,111%,106%,102%
O=C1NC(=C(Cl)Cl)/C(=N/S(=O)(=O)N2CCC(C3(C(F)(F)F)N=N3)CC2)N1,13.3%,23.9%,96.2%,105%,98.1%,,43.5%,40%,106%,47.5%,99.4%,70.7%,74.6%,95.4%,60.5%,93.7%,95.8%,-36.4% (active)
C=C1CC2(OC1=O)C(=O)N(CCCN1C(=O)C3(CC(=C)C(=O)O3)c3ccccc31)c1ccccc12 (stereo not given),3.74% (active),-33.3% (active),11.6%,21.9%,,111%,35%,-13% (active),50%,4.15% (active),33.5%,-17.1% (active),-18.9% (active),-8.31% (active),86.2%,,58.2%,-67.4% (active)
Cc1ccc(Nc2nnc(-c3ccc(Cl)cc3)o2)c(C)c1,53%,89.6%,95%,99%,82.1%,,87.2%,82.4%,45.6%,75.6%,,6.82% (active),56.9%,83.9%,84.8%,65.7%,87.9%,56.5%
N=C(N)c1ccc(-c2ccc(-c3ccc(-c4cccs4)s3)s2)cc1,81.6%,61%,101%,97.8%,90.7%,,96.2%,94.7%,98.6%,76%,99.5%,103%,84%,93.6%,98.7%,96.8%,99.3%,99.6%
N=C(N)c1ccc(-c2ccc(-c3ccc4ccccc4c3)s2)cc1,6.46% (active),60.7%,102%,110%,100%,,91.3%,102%,98.8%,97.6%,96.2%,36.6%,67.9%,78.6%,100%,40.7%,104%,19.3%
